Bioassay records from PubChem BioAssay.
This is a sample that favours compounds with a hit; in the whole collection about 2.8% have one here.
PAX8 reporter = PAX8 transcriptional activity inhibition; RMG-I TPO-luciferase reporter, SteadyGlo, 24 h; inhibition, % at 12.6 µM; 360,000 compounds, 1.2% hits; AID 652154;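 active = mean replicate inhibition at least 60% with every replicate also reaching 60%; inconclusive = only one of the two criteria is met; inactive = mean below 60% and not all replicates reaching 60%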;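 note: luciferase light reporting Pax8 driven TPO promoter activity; plate controls were median of neutral control wells for no effect and mitoxantrone controls for full effect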
HIV Env fusion = HIV envelope-mediated fusion inhibition. HeLa-JRFL Env/CEM21 cell fusion, luciferase. inhibition, % at 12.3 µM. 360,000 compounds, 1.1% hits. AID 651610;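 active = mean replicate inhibition score of at least 50 and every replicate individually at or above 50; inconclusive = only one of the two criteria met; inactive = mean below 50 and not all replicates reaching 50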;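 note: 0% = plate neutral controls and 100% = maraviroc near 300 nM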
LMP1 NFkB inh = inhibitors of Epstein-Barr LMP1-induced NF-kappaB reporter; LMP1-induced NF-kappaB luciferase reporter cells, luminescence; inhibition, % at 12.5 µM; 350,000 compounds, 0.69% hits; AID 504558; in the data active = inhibition above about 41%; inconclusive = no clear call, values can overlap the other calls;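 note: 0% = neutral control wells and 100% = reference inhibitor control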
Shn3 3UTR inh = inhibitors of Schnurri-3 3'UTR reporter in osteoblasts. Clone20 osteoblast Shn3 3'UTR firefly luciferase, 24 h. AID 588674. 360,000 compounds, 0.52% hits. inhibition, % at 12.5 µM;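 active = mean inhibition of at least 75% with every replicate also reaching 75%; inconclusive = mean inhibition at least 75% but some replicate below; inactive = mean inhibition below 75%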;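 note: 0% = median of neutral control wells and 100% = pilot-screen positive control compound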
NSD2 inh = blocks human histone methyltransferase NSD2; NSD2 peptide methylation, AlphaScreen, 120 min; O96028; inhibition, % at 12.5 µM; AID 743445; 310,000 compounds, 0.54% hits; in the data active = inhibition above about 50%
Target sequence (O96028 whole entry, looked up): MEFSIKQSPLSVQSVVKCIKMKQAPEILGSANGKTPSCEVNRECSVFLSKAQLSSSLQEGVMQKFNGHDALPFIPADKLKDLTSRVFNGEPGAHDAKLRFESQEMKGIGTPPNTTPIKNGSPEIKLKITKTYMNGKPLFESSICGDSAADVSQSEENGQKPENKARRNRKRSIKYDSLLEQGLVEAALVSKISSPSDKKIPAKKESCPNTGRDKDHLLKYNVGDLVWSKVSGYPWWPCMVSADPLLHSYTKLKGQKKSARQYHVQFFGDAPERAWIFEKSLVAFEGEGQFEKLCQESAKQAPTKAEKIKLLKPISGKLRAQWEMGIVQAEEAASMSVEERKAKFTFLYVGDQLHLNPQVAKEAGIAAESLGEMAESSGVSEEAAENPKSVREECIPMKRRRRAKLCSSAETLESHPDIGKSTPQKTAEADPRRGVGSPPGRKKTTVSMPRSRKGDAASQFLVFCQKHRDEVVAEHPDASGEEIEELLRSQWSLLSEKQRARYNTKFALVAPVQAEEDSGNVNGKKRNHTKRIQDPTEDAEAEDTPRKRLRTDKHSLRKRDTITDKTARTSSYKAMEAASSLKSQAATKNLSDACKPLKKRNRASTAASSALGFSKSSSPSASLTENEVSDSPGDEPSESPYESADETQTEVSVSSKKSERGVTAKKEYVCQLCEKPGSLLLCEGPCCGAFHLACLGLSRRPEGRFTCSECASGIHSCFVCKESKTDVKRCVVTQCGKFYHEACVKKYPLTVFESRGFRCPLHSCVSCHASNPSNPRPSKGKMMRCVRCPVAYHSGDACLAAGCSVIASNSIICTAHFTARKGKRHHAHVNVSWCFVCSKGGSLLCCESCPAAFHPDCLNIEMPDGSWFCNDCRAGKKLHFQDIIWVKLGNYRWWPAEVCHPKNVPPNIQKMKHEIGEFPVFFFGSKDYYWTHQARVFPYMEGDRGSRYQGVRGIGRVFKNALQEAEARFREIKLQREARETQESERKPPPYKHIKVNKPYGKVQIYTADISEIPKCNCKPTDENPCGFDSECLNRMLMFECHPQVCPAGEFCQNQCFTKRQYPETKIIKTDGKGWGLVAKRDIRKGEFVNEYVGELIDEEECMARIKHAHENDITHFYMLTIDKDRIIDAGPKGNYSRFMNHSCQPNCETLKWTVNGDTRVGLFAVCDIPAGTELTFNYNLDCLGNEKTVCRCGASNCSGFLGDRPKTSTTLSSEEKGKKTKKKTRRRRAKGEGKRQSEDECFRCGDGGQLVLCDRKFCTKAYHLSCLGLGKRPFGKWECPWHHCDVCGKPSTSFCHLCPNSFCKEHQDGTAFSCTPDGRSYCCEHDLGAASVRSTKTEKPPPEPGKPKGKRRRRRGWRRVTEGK
N-glyco inh = blocks N-linked glycosylation in D54 reporter cells; D54 ERlucT glycosylation luciferase reporter, 24 h; percent of 100 nM tunicamycin response; reporter increase, % at 12.5 µM; 360,000 compounds, 0.23% hits; AID 588692;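 active = mean luciferase reporter signal, scaled so untreated is 0 and the glycosylation-blocking control 100, at or above a set limit in every replicate; inconclusive = mean reaches the limit but not every replicate does; inactive = mean below the limit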;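 note: luciferase carries N-glycosylation sites so blocking glycosylation raises the light; 0% = median of neutral control wells and 100% = median of 100 nM tunicamycin wells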
Active calls of the source: *; ? = inconclusive; . = not tested or not shown; ! = not confirmed by another sample; [ ] = dose if it differs, or a comment.

SMILES	PAX8 reporter	HIV Env fusion	LMP1 NFkB inh	Shn3 3UTR inh	NSD2 inh	N-glyco inh
COc1cnc(-c2ccccn2)nc1NC(C)C	59.3	24.5	-6.5	91.7*	3.4	-14.8
Cc1noc(C)c1S(=O)(=O)Nc1ccc2c(c1)C(=O)N([C@@H](C)CO)C[C@@H](C)[C@H](CN(C)C(=O)Nc1ccc3c(c1)OCO3)OCCCC[C@@H](C)O2	.	-20.4[16.7 µM]	.	.	.	.
COc1ccc(CN(C)C[C@@H]2Oc3c(NS(=O)(=O)c4ccc(F)cc4)cccc3C(=O)N([C@H](C)CO)C[C@@H]2C)cc1	-7.0	.	.	.	.	.
Brc1ccc(-c2csc(N3CCCCCC3)n2)cc1	-41.1	17.6	46.3*	-3.7	-8.2	-1.0
C[C@@H]1CN([C@@H](C)CO)C(=O)c2cc(C3=CCCC3)cnc2O[C@@H]1CN(C)C(=O)Nc1ccc(C(F)(F)F)cc1	.	30.7[16.7 µM]	.	.	.	.
C[C@H](O)[C@@H]1C(=O)N2CCc3c([nH]c4cccc(-c5ccccc5)c34)[C@@H]2C[C@@H]1N(C)C(=O)NC1CCCCC1	?	60.6*	.	.	.	.
Cc1noc(C)c1S(=O)(=O)N(C)C[C@H]1OCCCC[C@H](C)Oc2ccc(NC(=O)Nc3ccc(C(F)(F)F)cc3)cc2C(=O)N([C@@H](C)CO)C[C@@H]1C	.	66.4*[16.7 µM]	.	.	.	.
O=C(/C=C/c1c(Cl)nc2ccccn12)Nc1ccc(F)cc1	111.1*	-3.7	-7.1	-2.0	-1.2	2.1
COc1ccc(NC(=O)N(C)C[C@H]2Oc3ccc(NC(=O)Cn4cnnn4)cc3CC(=O)N([C@H](C)CO)C[C@@H]2C)cc1	-13.6	-5.9[16.7 µM]	.	.	.	.
Cc1noc(C)c1S(=O)(=O)N(C)C[C@H]1Oc2ccc(NC(=O)Nc3ccccc3)cc2CC(=O)N([C@H](C)CO)C[C@H]1C	-7.5	69.4*[16.7 µM]	.	.	.	.
C[C@@H]1CN([C@@H](C)CO)C(=O)Cc2cc(NS(=O)(=O)c3ccccc3)ccc2O[C@H]1CN(C)CC1CC1	-2.1	.	.	.	.	.
C[C@@H]1CCCCO[C@@H](CN(C)C(=O)C2CCCCC2)[C@@H](C)CN([C@H](C)CO)C(=O)c2cc(NS(=O)(=O)c3ccc(Cl)cc3)ccc2O1	-9.6	-102.9[16.7 µM]	.	.	.	.
Cc1noc(C)c1S(=O)(=O)N(C)C[C@H]1OCCCC[C@@H](C)Oc2ccc(NC(=O)Nc3ccc(C(F)(F)F)cc3)cc2C(=O)N([C@H](C)CO)C[C@@H]1C	.	11.9[16.7 µM]	.	.	.	.
Cc1ccc(S(=O)c2ccc([N+](=O)[O-])c3nonc23)cc1 (stereo not drawn)	-1.5	-15.2	5.0	4.9	65.5*	5.3
COC(=O)c1cc2n(n1)CCN(Cc1ccccc1Cl)C2=O	.	.	69.6*	-2.8	2.9	2.0
CCCCn1c(NC(=O)CC)c(C#N)c2nc3ccccc3nc21	8.8	-9.9	6.1	-14.4	-3.7	.
COc1ccc(NC(=O)Nc2cccc(F)c2)c(OC)c1	-28.3	2.5	1.0	-22.6	0.4	0.8
Cc1cccc(COC[C@H](Cc2ccccc2)N2CCN(C(=O)c3cccc(Cl)c3)CCC2=O)c1	8.2	74.7*	.	.	.	.
Cc1cccc(CNc2ncnc3ccc(-c4ccoc4)cc23)c1	3.4	29.9	74.8*	-6.1	.	-11.8
Cc1ccc(S(=O)(=O)Nc2ccc3c(c2)C(=O)N([C@@H](C)CO)C[C@@H](C)[C@H](CN(C)S(=O)(=O)c2cccs2)OCCCC[C@H](C)O3)cc1	-17.2	-40.2[16.7 µM]	.	.	.	.
COc1cc(/C=C/C(O)=C/C(=O)/C=C/c2ccc(O)cc2)ccc1O	62.9*	-7.7	-13.0	-29.8	.	11.8
Nc1nc(Cl)nc2c1ncn2C1OC(CO)C(O)C1O (stereo not drawn)	.	.	.	41.4	.	-0.7
Cc1ccccc1N1C(N)=NC(N)=NC1(C)C	.	.	-5.4	-5.5	-0.9	0.1
C[C@H]1CN([C@@H](C)CO)C(=O)Cc2cc(NS(=O)(=O)c3ccccc3)ccc2O[C@@H]1CN(C)Cc1ccc(Cl)c(Cl)c1	?	57.6*[16.7 µM]	.	.	.	.
NC(=O)CC(NC(=O)Cc1ccc(Br)cc1)c1ccc(NC2CCC2)c([N+](=O)[O-])c1 (stereo not drawn)	25.8	-5.6	8.3	9.6	.	39.5*
SMILES	PAX8 reporter	HIV Env fusion	LMP1 NFkB inh	Shn3 3UTR inh	NSD2 inh	N-glyco inh
COc1ccc(N2CCN(C(=O)C3CCC(Cn4c(=S)[nH]c5ccccc5c4=O)CC3)CC2)cc1 (stereo not drawn)	.	73.8*	27.6	65.1	12.2	-9.5
C[C@H]1CCCCO[C@H](CN(C)Cc2ccc(C(F)(F)F)cc2)[C@@H](C)CN([C@@H](C)CO)C(=O)c2cc(NC(=O)c3ccccc3)ccc2O1	84.6*	59.4*[16.7 µM]	.	.	.	.
Cc1cccc(NC(=O)Nc2ccc3c(c2)C(=O)N(C)[C@@H]2CC[C@H](CC(=O)O)O[C@H]2CO3)c1	8.5	8.2[16.7 µM]	.	.	.	.
Cc1[nH]nc2c1C(c1ccc(-c3ccccc3C#N)o1)C(C#N)=C(N)O2 (stereo not drawn)	.	.	5.9	-1.7	.	25.4*
CC(C)NC(=O)N(C)C[C@@H]1OCCCC[C@@H](C)Oc2ccc(NC(=O)Nc3ccc(C(F)(F)F)cc3)cc2C(=O)N([C@@H](C)CO)C[C@H]1C	48.5	.	.	.	.	.
CCCC#Cc1cnc2c(c1)C(=O)N([C@@H](C)CO)C[C@H](C)[C@@H](CN(C)C(=O)Nc1ccccc1OC)O2	.	-5.5[16.7 µM]	.	.	.	.
CC(C)(C)c1cc(C(=O)N/N=C/c2ccccn2)n[nH]1	-71.7	-6.0	-1.4	-15.2	-0.8	2.0
O=C(NCc1cc(F)cc(F)c1)[C@@H]1[C@@H](CO)[C@@H]2Cn3c(cccc3=O)[C@H]1N2C(=O)c1cnccn1	.	4.3[16.7 µM]	.	.	.	.
Cn1nc(C(C)(C)C)cc1C(=O)NCc1ccc(N2CCCC2=O)cc1	.	64.1*	12.3	59.7	-5.8	-1.1
COCC(=O)Nc1ccc2c(c1)OC[C@@H](C)N(C(=O)C1CCCC1)C[C@@H](C)[C@@H](OC)CN(C)C2=O	1.9	-8.9[16.7 µM]	.	.	.	.
CN1c2ccc(-c3ccc(C#N)cc3)cc2[C@H]2[C@H](CCN2S(=O)(=O)c2cccc(F)c2)[C@@H]1CO	73.0*	.	.	.	.	.
CCC1CCCCN1S(=O)(=O)c1ccc(C(=O)Nc2nnc(-c3ccccc3Cl)o2)cc1 (stereo not drawn)	.	.	23.4	58.1	.	1.8
COc1ccc(-c2cc(-c3ccc(O)cc3)nc(N)c2C#N)cc1OC	15.0	8.1	-3.7	0.5	-11.6	26.8*
CC1(C)CC(=O)C2=C(C1)N=C1c3ccccc3C(=O)C1C2c1ccc(Cl)cc1 (stereo not drawn)	.	.	7.0	27.7	-1.3	-4.4
COc1ccc2cc(C(=O)NC3CCCCC3)c(=O)oc2c1	.	.	80.8*	-1.0	14.9	-0.1
CCCCC#Cc1ccc2c(c1)COc1c3ccccc3nn1-2	-67.5	-90.0	-20.6	-66.5	.	-14.8
CN=c1scc(-c2ccco2)n1/N=C/c1ccc(O)c(O)c1	-66.0	-126.4	-55.0	90.1*	.	-15.3
Cc1ccc(C)c(N=Nc2ccc(O)c3ncccc23)c1	-6.7	-39.9	61.3*	85.8*	2.4	-16.6
